Data taken from PubChem BioAssay.
Active and inactive are the calls of the source.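 Rule for the calls, unless noted: active = inhibition at or above 50% at 10 µM; inactive = inhibition below 50%.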

What was measured:
[1] = inhibitors of TNFa-induced NFkB p65 translocation, primary screen, imaging, HUVEC, MLSMR starter and 10KST1 sets (AID 438;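 active = inhibition above 20% together with a positive visual image hit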;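 note: compound added about 3h40 before a 20 min TNFalpha stimulation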;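 for inhibition: signal is the nuclear over cytoplasmic p65 intensity ratio per well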); conditions: HUVEC TNFa-induced p65 nuclear translocation; cell count: measured here: nuclei count (cytotoxicity indicator), at 2.08 µM; inhibition: at 2 µM, stronger effect = higher value, 0% TNFa-plus-vehicle, 100% no-TNFa wells
[2] = reduction of polyQ htt aggregates in cells – imaging, exon1htt(103Q)mCFP cells, high-content imaging, primary screen (AID 483;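 active = visual image review flags a hit and inhibition of aggregation exceeds 20%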;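 note: compound exposure lasted 3 days before fixation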;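 for nuclei count: percent of the per-plate median nuclei count of sample wells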); conditions: exon1htt(103Q)mCFP cell line, aggregate imaging, at 2 µM; inhibition of aggregation: stronger effect = higher value; nuclei count: measured here: cell count, toxicity
[3] = endothelial E-selectin expression blockers – imaging, HUVEC, immunofluorescence, MLSMR starter and 10KST1 sets, primary screen (AID 487;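 active = visually confirmed hit in the image check and inhibition above 20%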;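 for inhibition: signal is fraction of cell area covered by stained E-selectin grains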;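 for nuclei count: 100% = median nuclei count of all wells on the same plate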); conditions: HUVEC TNFalpha-induced E-selectin immunofluorescence imaging, at 2 µM; inhibition: stronger effect = higher value; nuclei count: measured here: cell number, toxicity
[4] = target: Voltage-gated potassium channel subunit beta-2 (Rattus norvegicus) (UniProt P62483); test: inhibitors of rat Kvbeta2 reductase activity – biochemical, NADPH fluorescence, primary screen (AID 622;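 active = fluorescence slope higher than the sample average by over 3 SD, cut at about -0.22 in these data, passing the limit was not always enough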;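 note: slope of raw intensity against log time taken from 70 to 1610 s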); conditions: recombinant KvBeta, 4-cyanobenzaldehyde reduction, at 10 µM, stronger effect = higher value
[5] = target: Voltage-gated potassium channel subunit beta-2 (Rattus norvegicus) (UniProt P62483); test: enhancers of rat Kvbeta2 NADPH turnover – biochemical, NADPH fluorescence, primary screen (AID 623;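 active = NADPH fluorescence slope more negative than the mean of all samples by about 3 SD, 99.7% confidence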;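 note: fluorescence intensity change per second fitted from 20 to 320 s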); conditions: Recombinant KvBeta, NADPH fluorescence decrease slope, 10 min; at 10 µM; stronger effect = lower value
[6] = target: Alpha-2C adrenergic receptor (Homo sapiens) (UniProt P18825); test: compounds altering alpha2C-coupled GIRK flux – cell-based, HEK293 alpha2C/GIRK1/2, thallium flux, primary screen (AID 624;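 active = fluorescence slope after compound addition differing from the mean of all screened samples at 99.7% confidence, in either direction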;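 note: slope of fluorescence ratio to pre-addition baseline per second over 15 to 24 s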); conditions: thallium flux BTC fluorescence, at 10 µM, actives lie on both sides
[7] = blockers of RIG-like receptor reporter activation – cell-based, Sendai virus stimulus, luciferase, 10K MLSCN set, TLR/RLR signaling modifier project, primary screen (AID 602276); conditions: HEK293 RL24 IRF3 luciferase reporter, at 10 µM, stronger effect = higher value;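 note: firefly luciferase from ISG56 promoter only with Renilla not read in this screen; 0% = Sendai virus plus DMSO and 100% = medium plus DMSO without virus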
[8] = TLR3 IRF3 reporter activation blockers – cell-based, poly I:C stimulus, luciferase, 10K MLSCN set, primary screen (AID 602277;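 active = inhibition of the reporter signal at or above 50%; inactive = inhibition below 50%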); conditions: HEK293-TLR3 RL24 IRF3 luciferase reporter, at 10 µM, stronger effect = higher value

Sequence of Alpha-2C adrenergic receptor (Homo sapiens) (P18825 whole entry, looked up): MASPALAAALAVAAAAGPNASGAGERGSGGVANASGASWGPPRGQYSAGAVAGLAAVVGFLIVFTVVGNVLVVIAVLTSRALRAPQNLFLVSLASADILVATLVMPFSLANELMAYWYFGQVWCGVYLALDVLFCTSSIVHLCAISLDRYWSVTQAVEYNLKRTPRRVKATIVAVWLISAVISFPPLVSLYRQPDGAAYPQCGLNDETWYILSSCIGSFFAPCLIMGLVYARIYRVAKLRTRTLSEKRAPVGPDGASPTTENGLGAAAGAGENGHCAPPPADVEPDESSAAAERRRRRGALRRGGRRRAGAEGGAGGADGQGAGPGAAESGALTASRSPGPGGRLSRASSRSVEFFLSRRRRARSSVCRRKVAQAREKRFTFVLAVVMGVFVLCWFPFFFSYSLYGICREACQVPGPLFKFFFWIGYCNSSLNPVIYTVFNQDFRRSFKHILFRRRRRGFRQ
Sequence of Voltage-gated potassium channel subunit beta-2 (Rattus norvegicus) (P62483 whole entry, looked up): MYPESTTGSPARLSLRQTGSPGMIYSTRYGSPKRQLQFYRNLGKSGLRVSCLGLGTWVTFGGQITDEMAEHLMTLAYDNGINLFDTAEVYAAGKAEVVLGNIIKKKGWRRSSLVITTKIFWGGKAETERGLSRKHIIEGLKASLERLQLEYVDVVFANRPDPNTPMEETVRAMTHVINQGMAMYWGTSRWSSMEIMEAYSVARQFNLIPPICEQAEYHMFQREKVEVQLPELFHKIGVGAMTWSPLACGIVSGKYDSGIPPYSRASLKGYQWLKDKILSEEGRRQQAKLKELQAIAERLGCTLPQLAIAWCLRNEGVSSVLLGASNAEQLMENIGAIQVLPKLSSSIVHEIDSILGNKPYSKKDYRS

| SMILES | cell count [1] | inhibition [1] | inhibition of aggregation [2] | nuclei count [2] | inhibition [3] | nuclei count [3] | fluorescence slope [4] | NADPH fluorescence slope [5] | slope [6] | inhibition [7] | inhibition [8] |
| --- | --- | --- | --- | --- | --- | --- | --- | --- | --- | --- | --- |
| COc1ccc(OCC(=O)Nc2ccc(N3CCOCC3)c(Cl)c2)cc1 | 651 | 7.5% (inactive) | -18.9% (inactive) | 101% | -144% (inactive) | 109% | -0.488 (inactive) | -1.5e-05 (inactive) | 0.00692 (inactive) | 10.5% (inactive) | 5.62% (inactive) |
| N#CC1=C(N)N(c2ccccc2)C(c2ccco2)C1(C#N)C#N (stereo not drawn) | 322 | 2% (inactive) | -3.9% (inactive) | 103% | 3.9% (inactive) | 107% | -0.427 (inactive) | -1.7e-05 (inactive) | 0.00559 (inactive) | 1.35% (inactive) | 9.78% (inactive) |
| Cc1ccc(N2C(N)=NC(N)=NC23CCCC3)c(C)c1 | 656 | -5.9% (inactive) | -11.1% (inactive) | 106% | -26% (inactive) | 122% | -0.635 (inactive) | -5.6e-06 (inactive) | 0.0067 (inactive) | 10% (inactive) | 18.1% (inactive) |
| CC(=O)c1c(C)nn(CC(O)COc2ccc3c(c2)CCC3)c1C (stereo not drawn) | 751 | -4.3% (inactive) | 7.3% (inactive) | 97.4% | -169% (inactive) | 126% | -0.435 (inactive) | 4e-05 (inactive) | 0.00662 (inactive) | -13.5% (inactive) | -41.8% (inactive) |
| Cc1cc(=O)[nH]c(S/C=C/c2ccccc2)n1 | 427 | -1.8% (inactive) | -8.6% (inactive) | 103% | 1.2% (inactive) | 80.7% | -0.603 (inactive) | -2e-05 (inactive) | 0.00593 (inactive) | -28.9% (inactive) | -89.2% (inactive) |
| Cc1cc(C)n(-c2ccc(N3CCOCC3)nn2)n1 | 610 | -5.2% (inactive) | -8.5% (inactive) | 100% | -27.5% (inactive) | 120% | -0.4 (inactive) | -7.8e-06 (inactive) | 0.0039 (inactive) | -5.9% (inactive) | -11.9% (inactive) |
| CS(=O)(=O)NCc1nnc(SCC(=O)NC2CCCCC2)n1-c1ccc(F)cc1 | 820 | -5.5% (inactive) | -0.9% (inactive) | 111% | -5.8% (inactive) | 128% | -0.388 (inactive) | -5.9e-05 (inactive) | 0.00498 (inactive) | 16.2% (inactive) | 26.3% (inactive) |
| CCOc1ccc(N(CC(=O)NC2CCCC(C)C2C)S(=O)(=O)c2c(C)noc2C)cc1 (stereo not drawn) | 872 | 4% (inactive) | 20.7% (inactive) | 131% | -33.2% (inactive) | 111% | -0.612 (inactive) | 7.5e-06 (inactive) | 0.00653 (inactive) | 1.67% (inactive) | 38.3% (inactive) |
| CC(=O)Nc1nc2c(c3c1c(=O)oc1ccccc13)CC(C)CC2 (stereo not drawn) | 509 | -11.6% (inactive) | 14.7% (inactive) | 61.9% | 13.1% (inactive) | 82.7% | -0.457 (inactive) | -1.3e-05 (inactive) | 0.00575 (inactive) | 12.8% (inactive) | 32.3% (inactive) |
| COCCNC(=O)CN1CCN(Cc2cccc(Cl)c2)C1=O | 752 | -11.6% (inactive) | 28.6% (inactive) | 69.7% | -47.9% (inactive) | 125% | -0.536 (inactive) | -4.6e-05 (inactive) | 0.00677 (inactive) | 6.1% (inactive) | 16.8% (inactive) |
| c1ccc(-c2nc3nonc3c3nc4ccccc4n23)cc1 | 333 | -12.4% (inactive) | 1.1% (inactive) | 95.8% | -40.9% (inactive) | 94.2% | -0.244 (inactive) | -2.9e-05 (inactive) | 0.00529 (inactive) | 9.01% (inactive) | -7.48% (inactive) |
| Cn1cccc1Cc1nnc(SCC(N)=O)n1-c1ccc(F)cc1 | 845 | 4.6% (inactive) | 15.1% (inactive) | 102% | -106% (inactive) | 125% | -0.569 (inactive) | -3.1e-05 (inactive) | 0.00615 (inactive) | 10.4% (inactive) | 24.3% (inactive) |
| Cc1ccc(S(=O)(=O)C2(C(=O)Nc3cccnc3)CC2)cc1 | 579 | 8.8% (inactive) | 14.7% (inactive) | 93.3% | -126% (inactive) | 98.8% | -0.573 (inactive) | -2.5e-05 (inactive) | 0.00528 (inactive) | 9.66% (inactive) | 28.7% (inactive) |
| CCn1c(-c2cc(Br)ccc2O)n[nH]c1=S | 623 | -3.8% (inactive) | -0.9% (inactive) | 112% | -27.4% (inactive) | 83.3% | -0.59 (inactive) | -3.5e-05 (inactive) | 0.00762 (inactive) | 8.59% (inactive) | 9.74% (inactive) |
| CC(=O)Nc1ccc(S(=O)(=O)N(C2=NCC(C)S2)c2ccccc2)cc1 (stereo not drawn) | 594 | 5.4% (inactive) | -4.5% (inactive) | 95.5% | -9.1% (inactive) | 109% | -0.496 (inactive) | -1.6e-05 (inactive) | 0.00617 (inactive) | 11.6% (inactive) | 11.1% (inactive) |
| O=C(Nc1cccc2ccccc12)c1ccc(Br)o1 | 638 | 5.6% (inactive) | 7.9% (inactive) | 104% | 18.2% (inactive) | 94.7% | -0.437 (inactive) | -1.5e-05 (inactive) | 0.00359 (inactive) | 2.74% (inactive) | 19.8% (inactive) |
| COc1ccccc1CCNC(=O)C1CCCO1 (stereo not drawn) | 665 | -8.8% (inactive) | -27.9% (inactive) | 118% | -45.2% (inactive) | 98.9% | -0.401 (inactive) | -1.9e-05 (inactive) | 0.00423 (inactive) | 0.904% (inactive) | -9.53% (inactive) |
| Cc1ccc(-c2nnc(SCC(=O)N3CC(C)CC(C)C3)o2)cc1C (stereo not drawn) | 557 | -1.6% (inactive) | 1.6% (inactive) | 32.1% | -32.7% (inactive) | 120% | -0.527 (inactive) | -4.3e-05 (inactive) | 0.00676 (inactive) | -0.246% (inactive) | 9.23% (inactive) |
| O=C(O)c1[nH]c2ccc(Cl)cc2c1CC(=O)N1CCN(C(=O)c2ccco2)CC1 | 374 | -0.5% (inactive) | -8.5% (inactive) | 99.6% | -73.3% (inactive) | 103% | -0.401 (inactive) | -3.1e-05 (inactive) | 0.003 (inactive) | 7.71% (inactive) | 0.844% (inactive) |
| CN1CCN(C(=O)C2(NC(=O)Nc3cccc(F)c3)CCCCC2)CC1 | 586 | -33.7% (inactive) | -14.5% (inactive) | 105% | -39.7% (inactive) | 109% | -0.596 (inactive) | -4.2e-05 (inactive) | 0.00664 (inactive) | 3.99% (inactive) | 3.07% (inactive) |
| O=c1c2[nH]c3cccc(Cl)c3c2ncn1CCN1CCCCC1 | 300 | -2.8% (inactive) | -4.9% (inactive) | 89% | -0.5% (inactive) | 106% | -0.618 (inactive) | -2.5e-05 (inactive) | 0.00476 (inactive) | 16.5% (inactive) | 27.2% (inactive) |
| Cc1cc2ncn(S(=O)(=O)c3ccc(S(=O)(=O)N4CCOCC4)cc3)c2cc1C | 311 | -3.3% (inactive) | 0.7% (inactive) | 93.4% | -98.8% (inactive) | 113% | -0.518 (inactive) | 1.7e-05 (inactive) | 0.00432 (inactive) | -0.351% (inactive) | 3.91% (inactive) |
| COCCOC(=O)C1=C(C)OC(N)=C(C#N)C1c1ccc2c(c1)OCO2 (stereo not drawn) | 468 | -0.5% (inactive) | 12.6% (inactive) | 104% | -87.8% (inactive) | 110% | -0.44 (inactive) | -3.9e-05 (inactive) | 0.00523 (inactive) | 5.43% (inactive) | 23.2% (inactive) |
| CC1(C)CC(=O)C(C=NCc2ccc3c(c2)OCO3)=C(O)C1 | 665 | -29.5% (inactive) | 2.3% (inactive) | 104% | -10.4% (inactive) | 93.7% | -0.459 (inactive) | 3.1e-05 (inactive) | 0.00553 (inactive) | 13.9% (inactive) | 19.8% (inactive) |
| CC(C)(C)NC(=O)CC(CC(=O)O)c1ccccc1 (stereo not drawn) | 584 | 2.9% (inactive) | -4.2% (inactive) | 85.7% | -30.6% (inactive) | 109% | -0.539 (inactive) | -3.4e-05 (inactive) | 0.008 (inactive) | 12.7% (inactive) | 37.3% (inactive) |
| O=C(O)Cc1ccccc1C(=O)O | 685 | -0.4% (inactive) | 0% (inactive) | 99.9% | -66.3% (inactive) | 142% | -0.491 (inactive) | -5e-05 (inactive) | 0.00429 (inactive) | 13.7% (inactive) | 11.2% (inactive) |
| O=C(CCC(=O)N(c1cccc(F)c1)C(C(=O)NC1CCCC1)c1ccncc1)Nc1cccnc1 (stereo not drawn) | 465 | 0.6% (inactive) | -8.2% (inactive) | 70.3% | -32.3% (inactive) | 108% | -0.5 (inactive) | -3.7e-05 (inactive) | 0.00449 (inactive) | 18.8% (inactive) | 20.4% (inactive) |
| COC(=O)C1=CN(C)C=C(C(=O)OC)C1c1ccc(O)c(OC)c1 | 281 | 18.4% (inactive) | -27.8% (inactive) | 23.5% | 7.6% (inactive) | 103% | -0.39 (inactive) | -4.6e-05 (inactive) | 0.00249 (inactive) | 11.2% (inactive) | 23.8% (inactive) |
